Results reported in paper PMC5540273 (PLoS ONE, 2017).
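Note: KINOMEscan kinase panel screen.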

Each compound was assayed on T1, TAK1. Conditions: concentration: 1 μM, replicates: in singlicate; n = 1.
T1 construct: gene MAP3K7
`CN1CCC(n2cnc(-c3ccc(F)cc3)c2-c2ccnc(NC3CCNCC3)n2)CC1` [SB-229482] was tested, and the “%Inh” value was 34%. `COc1cc2ncnc(Nc3ccc(OCc4ccccc4Br)c(Cl)c3)c2cc1OC.Cl` [GI261590] was tested, and the “%Inh” value was 0%. For `CC(=O)Nc1n[nH]c2ncc(-c3ccccc3)cc12` [SB-548492], the “%Inh” value was 20%. In the case of `CNc1nccc(-c2c(-c3ccc(F)cc3)ncn2C2CCN(C)CC2)n1` [SB-222903], the “%Inh” value is reported as 0%. In the case of `O=C(Nc1ccccc1F)NC1CCN(c2ccnc(Nc3ccc(F)cc3)n2)C1` (centres unmarked) [GSK1379722], the “%Inh” value is reported as 0%. `O=C(NCCCN1CCCC1=O)c1cnc(NCc2cc(Cl)ccc2Cl)nc1NC1CCNCC1` was tested, and the “%Inh” value was 27%. In the case of `O=c1cc(N2CCOCC2)nc2n(Cc3cccc(Cl)c3)ccn12` [GSK2296823], the “%Inh” value is reported as 0%. `Nc1n[nH]c2nnc(-c3ccccc3)cc12` [SB-517389] was tested, and the “%Inh” value was 0%. `O=C(Nc1n[nH]c2nc(-c3ccco3)c(Br)cc12)c1ccc(CN2CCCC2)cc1.O=C(O)[C@H](O)[C@@H](O)C(=O)O` [SB-742352] was tested, and the “%Inh” value was 0%. `Nc1nc(-c2cccnc2)c(-c2ccnc3ccccc23)s1` [GW684083] was tested, and the “%Inh” value was 1%. `c1ccc(-c2ccc3c(-c4ccnc(Nc5ccc6c(c5)OCCO6)n4)cnn3n2)cc1` [GW818941] was tested, and the “%Inh” value was 0%. For `Nc1nc(-c2ccc3c(N)n[nH]c3c2)cc(N2CCC[C@@H](C(=O)Nc3ccccc3)C2)n1.O=C(O)C(F)(F)F.O=C(O)C(F)(F)F` [GSK2288359], the “%Inh” value was 5%. For `COC(=O)c1cccc(NC(=O)NCCNc2ccnc(Nc3ccc(F)cc3)n2)c1` [GSK1379883], the “%Inh” value was 0%. In the case of `COC(=O)c1c(-c2ccccc2)c2cc(Cl)ccc2c(=O)n1Cc1ccc(S(C)(=O)=O)cc1`, the “%Inh” value is reported as 17%. `FC(F)(F)c1ccc(-c2cc(-c3c[nH]nc3-c3ccccn3)ccn2)cc1` [GW599550] was tested, and the “%Inh” value was 28%. In the case of `COc1ccc(NC(=O)c2ccc(-c3cc(-c4nnc(C)o4)ccc3C)cc2)cc1` [GW595885], the “%Inh” value is reported as 0%. For `Cl.Cl.c1ccc(-c2cc3ccncc3cc2OC2CCNCC2)cc1` [GSK1122999], the “%Inh” value was 0%. With `CS(=O)(=O)CCNCc1nc(-c2ccc3ncnc(Nc4ccc(OCc5cccc(F)c5)c(Cl)c4)c3c2)cs1.Cl` [GW583340] the “%Inh” value was 0%. `Cn1ccc2ncnc(Oc3ccc(NC(=O)Nc4cccnc4)c(Cl)c3)c21` was tested, and the “%Inh” value was 12%. In the case of `Fc1cccc(COc2ccc(Nc3ncnc4sc(-c5ccc[nH]5)cc34)cc2Cl)c1` [GW707818], the “%Inh” value is reported as 0%. For `Cl.Cn1ccc(-c2cccc(Nc3ccnc4cc(-c5nccs5)ccc34)c2)n1` [GW525701], the “%Inh” value was 0%. With `CS(=O)(=O)CCNCc1ccc(-c2ccc3ncnc(Nc4ccc(OCc5ccccc5)c(Cl)c4)c3c2)o1.Cl` [GW574783] the “%Inh” value was 0%. In the case of `COc1ccc(Nc2nccc(N3CCC(NC(=O)Nc4ccc5c(c4)OCO5)C3)n2)cc1` (centres unmarked) [GSK1379745], the “%Inh” value is reported as 0%. In the case of `Fc1cccc(COc2ccc(Nc3ncnc4nn5ccccc5c34)cc2Cl)c1` [GW689066], the “%Inh” value is reported as 0%. In the case of `Cc1ccc(O)cc1Nc1cc(C(F)(F)F)nc2ccc(-c3ccncc3)cc12` [GW630823], the “%Inh” value is reported as 0%. In the case of `Cl.Fc1ccccc1COc1ccc(Nc2ncnc3ccc(-c4nnc(C(F)(F)F)o4)cc23)cc1Cl` [GW424170], the “%Inh” value is reported as 0%. For `Clc1ccc(-c2cc(-c3c[nH]nc3-c3ccccn3)ccn2)cc1` [GW681251], the “%Inh” value was 0%. For `C[C@H]1CC[C@@H](C(=O)Nc2ccccc2)CN1c1cc(-c2ccc3c(N)n[nH]c3c2)nc(N)n1` [GSK2283293], the “%Inh” value was 0%. `Oc1ccc2ncnc(Nc3ccc(OCc4ccccc4)cc3)c2c1` [GI262866] was tested, and the “%Inh” value was 0%. In the case of `N#Cc1ccc(Oc2ccc(Nc3ncnc4cc[nH]c34)cc2Cl)cc1`, the “%Inh” value is reported as 7%. In the case of `CC(C)(C)c1ccc(-n2cnc3c(N)ncnc32)cc1` [SKF-97263], the “%Inh” value is reported as 10%. With `Cc1ccc(C)c(NC(=O)NCCNc2ccnc(Nc3ccc(F)cc3)n2)c1` [GSK1379878] the “%Inh” value was 0%. With `CCn1c(-c2ccncc2)nc2cnccc21` [SB-735216] the “%Inh” value was 20%. In the case of `COc1ccc(NC(=O)Nc2ccc(C)c(-c3ccc(C(=O)Nc4ccncc4)cc3)c2)cc1` [GSK1398475], the “%Inh” value is reported as 0%. In the case of `Clc1cc(Nc2ncnc3cc[nH]c23)ccc1OCc1ccccn1`, the “%Inh” value is reported as 9%.

What follows are compounds tested on TAOK1. Conditions: concentration: 1 μM, replicates: in singlicate; n = 1.
`CN1CCC(n2cnc(-c3ccc(F)cc3)c2-c2ccnc(NC3CCNCC3)n2)CC1` [SB-229482] was tested, and the “%Inh” value was 0%. `COc1cc2ncnc(Nc3ccc(OCc4ccccc4Br)c(Cl)c3)c2cc1OC.Cl` [GI261590] was tested, and the “%Inh” value was 0%. `CC(=O)Nc1n[nH]c2ncc(-c3ccccc3)cc12` [SB-548492] was tested, and the “%Inh” value was 27%. `CNc1nccc(-c2c(-c3ccc(F)cc3)ncn2C2CCN(C)CC2)n1` [SB-222903] was tested, and the “%Inh” value was 0%. For `O=C(Nc1ccccc1F)NC1CCN(c2ccnc(Nc3ccc(F)cc3)n2)C1` (centres unmarked) [GSK1379722], the “%Inh” value was 0%. For `O=C(NCCCN1CCCC1=O)c1cnc(NCc2cc(Cl)ccc2Cl)nc1NC1CCNCC1`, the “%Inh” value was 0%. `O=c1cc(N2CCOCC2)nc2n(Cc3cccc(Cl)c3)ccn12` [GSK2296823] was tested, and the “%Inh” value was 0%. With `Nc1n[nH]c2nnc(-c3ccccc3)cc12` [SB-517389] the “%Inh” value was 0%. In the case of `O=C(Nc1n[nH]c2nc(-c3ccco3)c(Br)cc12)c1ccc(CN2CCCC2)cc1.O=C(O)[C@H](O)[C@@H](O)C(=O)O` [SB-742352], the “%Inh” value is reported as 0%. For `Nc1nc(-c2cccnc2)c(-c2ccnc3ccccc23)s1` [GW684083], the “%Inh” value was 0%. In the case of `c1ccc(-c2ccc3c(-c4ccnc(Nc5ccc6c(c5)OCCO6)n4)cnn3n2)cc1` [GW818941], the “%Inh” value is reported as 0%. In the case of `Nc1nc(-c2ccc3c(N)n[nH]c3c2)cc(N2CCC[C@@H](C(=O)Nc3ccccc3)C2)n1.O=C(O)C(F)(F)F.O=C(O)C(F)(F)F` [GSK2288359], the “%Inh” value is reported as 0%. `COC(=O)c1cccc(NC(=O)NCCNc2ccnc(Nc3ccc(F)cc3)n2)c1` [GSK1379883] was tested, and the “%Inh” value was 0%. `COC(=O)c1c(-c2ccccc2)c2cc(Cl)ccc2c(=O)n1Cc1ccc(S(C)(=O)=O)cc1` was tested, and the “%Inh” value was 0%. With `FC(F)(F)c1ccc(-c2cc(-c3c[nH]nc3-c3ccccn3)ccn2)cc1` [GW599550] the “%Inh” value was 0%. `COc1ccc(NC(=O)c2ccc(-c3cc(-c4nnc(C)o4)ccc3C)cc2)cc1` [GW595885] was tested, and the “%Inh” value was 0%. In the case of `COc1ccc(-c2nc3n(c2-c2ccncc2)CCC3)cc1` [SKF-104493], the “%Inh” value is reported as 0%. In the case of `Cl.Cl.c1ccc(-c2cc3ccncc3cc2OC2CCNCC2)cc1` [GSK1122999], the “%Inh” value is reported as 0%. `CS(=O)(=O)CCNCc1nc(-c2ccc3ncnc(Nc4ccc(OCc5cccc(F)c5)c(Cl)c4)c3c2)cs1.Cl` [GW583340] was tested, and the “%Inh” value was 0%. In the case of `Cn1ccc2ncnc(Oc3ccc(NC(=O)Nc4cccnc4)c(Cl)c3)c21`, the “%Inh” value is reported as 0%. In the case of `Fc1cccc(COc2ccc(Nc3ncnc4sc(-c5ccc[nH]5)cc34)cc2Cl)c1` [GW707818], the “%Inh” value is reported as 10%. `Cl.Cn1ccc(-c2cccc(Nc3ccnc4cc(-c5nccs5)ccc34)c2)n1` [GW525701] was tested, and the “%Inh” value was 0%. For `CS(=O)(=O)CCNCc1ccc(-c2ccc3ncnc(Nc4ccc(OCc5ccccc5)c(Cl)c4)c3c2)o1.Cl` [GW574783], the “%Inh” value was 0%. In the case of `COc1ccc(Nc2nccc(N3CCC(NC(=O)Nc4ccc5c(c4)OCO5)C3)n2)cc1` (centres unmarked) [GSK1379745], the “%Inh” value is reported as 0%. With `Fc1cccc(COc2ccc(Nc3ncnc4nn5ccccc5c34)cc2Cl)c1` [GW689066] the “%Inh” value was 0%. For `Cc1ccc(O)cc1Nc1cc(C(F)(F)F)nc2ccc(-c3ccncc3)cc12` [GW630823], the “%Inh” value was 0%. With `Cl.Fc1ccccc1COc1ccc(Nc2ncnc3ccc(-c4nnc(C(F)(F)F)o4)cc23)cc1Cl` [GW424170] the “%Inh” value was 0%. `Clc1ccc(-c2cc(-c3c[nH]nc3-c3ccccn3)ccn2)cc1` [GW681251] was tested, and the “%Inh” value was 0%. In the case of `C[C@H]1CC[C@@H](C(=O)Nc2ccccc2)CN1c1cc(-c2ccc3c(N)n[nH]c3c2)nc(N)n1` [GSK2283293], the “%Inh” value is reported as 0%. `Oc1ccc2ncnc(Nc3ccc(OCc4ccccc4)cc3)c2c1` [GI262866] was tested, and the “%Inh” value was 0%. In the case of `N#Cc1ccc(Oc2ccc(Nc3ncnc4cc[nH]c34)cc2Cl)cc1`, the “%Inh” value is reported as 0%. `CC(C)(C)c1ccc(-n2cnc3c(N)ncnc32)cc1` [SKF-97263] was tested, and the “%Inh” value was 6%. In the case of `Cc1ccc(C)c(NC(=O)NCCNc2ccnc(Nc3ccc(F)cc3)n2)c1` [GSK1379878], the “%Inh” value is reported as 0%. In the case of `CCn1c(-c2ccncc2)nc2cnccc21` [SB-735216], the “%Inh” value is reported as 15%. For `COc1ccc(NC(=O)Nc2ccc(C)c(-c3ccc(C(=O)Nc4ccncc4)cc3)c2)cc1` [GSK1398475], the “%Inh” value was 0%. `Clc1cc(Nc2ncnc3cc[nH]c23)ccc1OCc1ccccn1` was tested, and the “%Inh” value was 0%.
